The values that follow come from PubChem BioAssay (NCI).

Molecules are shown by their SMILES. Compounds without any hit were thinned out: in the full panel of roughly 83,000, 20% have a hit.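 Growth was measured after 48 h exposure to one concentration of compound in 96-well plates. Values under 10 count as active.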 A number with no mark means an inactive call. Active and inactive are the calls of the source.

Among the test systems are NCI-H23 lung; NCI-H226 lung; NCI-H322M lung; HOP-62 NSCLC; NCI-H460 lung; HOP-92 NSCLC; A549/ATCC NSCLC; 786-0 renal; COLO 205 colon; DU-145 prostate; K-562 leukemia; MDA-MB-231 breast; RXF 393 renal; SF-268 CNS; SF-295 CNS; SF-539 CNS; UACC-257 melanoma; M14 melanoma; MALME-3M melanoma.
Experiment in all cases: NCI-60 one-dose screen, 48 h (100 = growth as untreated, 0 = no growth, -100 = all killed)
What all share (conditions): 10 µM unless noted

Consider `CN(C)CCC(=O)Nc1ccc(-n2cc(-c3cccc(NC(=S)Nc4cccc(-c5cn(-c6ccc(NC(=O)CCN(C)C)cc6)nn5)c4)c3)nn2)cc1`, for which the growth in the assay on NCI-H23 lung was 89.1%; in the assay on NCI-H226 lung it was 135%; with NCI-H322M lung, 92.4%; with HOP-62 NSCLC, 105%; in the assay on NCI-H460 lung it was 95.6%; with HOP-92 NSCLC it was 101%. In addition, the growth was 88.6% in the assay with A549/ATCC NSCLC; 101% with 786-0 renal; 99.4% in the assay with COLO 205 colon; 115% with DU-145 prostate; 18.6% in the assay with K-562 leukemia; 107% with MDA-MB-231 breast. Also, the growth in the assay on RXF 393 renal was 135%; in the assay on SF-268 CNS, 98.6%; in the assay on SF-295 CNS, 65.3%; in the assay on SF-539 CNS, 97.6%; in the assay on UACC-257 melanoma, 117%; in the assay with M14 melanoma, 112%.

On to `O=C1Nc2ccc(Cl)cc2[C@@](C#CC2CC2)(C(F)(F)F)O1`, for which the growth in the assay on NCI-H23 lung is 87.8%; in the assay with NCI-H226 lung, 81.4%; in the assay on NCI-H322M lung it was 80.9%; in the assay with HOP-62 NSCLC, 104%; with NCI-H460 lung, 102%; in the assay with HOP-92 NSCLC it was 93.2%. Further, the growth was 70.7% with A549/ATCC NSCLC; 96.6% in the assay with 786-0 renal; 127% in the assay with COLO 205 colon; 104% with DU-145 prostate; 67.3% in the assay with K-562 leukemia; 93.4% with MALME-3M melanoma. Moreover, the growth was 86.5% in the assay with MDA-MB-231 breast; 117% in the assay on SF-268 CNS; 82% in the assay on SF-295 CNS; 104% in the assay with SF-539 CNS; 79.9% with UACC-257 melanoma; 86.2% in the assay on M14 melanoma.

With `O=C1Nc2ccc(C(=O)O)c(O)c2C1=O`, the growth is 107% in the assay on NCI-H23 lung; 104% with NCI-H226 lung; 105% in the assay with NCI-H322M lung; 97.4% in the assay with HOP-62 NSCLC; 105% in the assay with NCI-H460 lung; 97.3% with HOP-92 NSCLC. Besides, the growth was 96.9% in the assay with A549/ATCC NSCLC; 109% in the assay on 786-0 renal; 104% with COLO 205 colon; 111% in the assay on DU-145 prostate; 107% in the assay with K-562 leukemia; 113% in the assay with MDA-MB-231 breast. The growth was 116% in the assay with RXF 393 renal; 104% in the assay on SF-268 CNS; 108% in the assay on SF-295 CNS; 94.4% in the assay on SF-539 CNS; 117% in the assay on UACC-257 melanoma; 107% in the assay on M14 melanoma.

For `N#Cc1ccc(-c2csc(Nc3ccc4nc5n(c(=O)c4c3)CCC5)n2)cc1`, the growth was 105% in the assay on NCI-H23 lung; 105% in the assay with NCI-H226 lung; 104% in the assay with NCI-H322M lung; 108% in the assay on HOP-62 NSCLC; 101% in the assay with NCI-H460 lung; 169% in the assay with HOP-92 NSCLC. For the same molecule, the growth with A549/ATCC NSCLC is 101%; in the assay on 786-0 renal it was 104%; in the assay with DU-145 prostate, 109%; in the assay with K-562 leukemia, 96.8%; in the assay with MALME-3M melanoma, 102%; in the assay with MDA-MB-231 breast, 104%. Also, the growth is 106% in the assay with RXF 393 renal; 106% in the assay on SF-268 CNS; 98.2% in the assay with SF-295 CNS; 101% with SF-539 CNS; 108% in the assay with UACC-257 melanoma; 103% in the assay with M14 melanoma.

Take `O=[N+]([O-])c1ccc(N=Nc2c(Cl)cc(O)cc2Cl)cc1`: the growth in the assay with NCI-H23 lung is -23.4% (active); in the assay with NCI-H226 lung it was 10.3%; in the assay on NCI-H322M lung, -11.9% (active); in the assay with HOP-62 NSCLC, 4.04% (active); in the assay on NCI-H460 lung, -4.31% (active); with HOP-92 NSCLC it was 3.34% (active). Also, the growth is 16.4% in the assay with A549/ATCC NSCLC; -20.1% (active) in the assay with 786-0 renal; 35.2% with COLO 205 colon; 11.1% with DU-145 prostate; 1.93% (active) in the assay with K-562 leukemia; -35.6% (active) in the assay on MDA-MB-231 breast. In addition, the growth is 7.36% (active) in the assay on RXF 393 renal; -5.79% (active) in the assay with SF-268 CNS; -55.6% (active) in the assay with SF-295 CNS; -2.1% (active) in the assay with SF-539 CNS; -21.5% (active) in the assay on UACC-257 melanoma; -30% (active) with M14 melanoma.

Consider `O=C(Nc1ccccc1S)c1ccccc1`, for which the growth with NCI-H23 lung is 93.3%; in the assay with NCI-H226 lung it was 103%; with NCI-H322M lung, 103%; in the assay on HOP-62 NSCLC, 120%; with NCI-H460 lung, 98.7%; in the assay on HOP-92 NSCLC it was 109%. For the same molecule, the growth in the assay with A549/ATCC NSCLC is 93.8%; in the assay with 786-0 renal, 109%; in the assay on DU-145 prostate, 111%; with K-562 leukemia it was 86.2%; in the assay with MALME-3M melanoma it was 116%; in the assay with MDA-MB-231 breast it was 102%. For the same molecule, the growth with RXF 393 renal is 125%; with SF-268 CNS, 103%; in the assay on SF-295 CNS it was 100%; in the assay with SF-539 CNS, 104%; in the assay on UACC-257 melanoma it was 92.8%; in the assay with M14 melanoma it was 101%.

Regarding `Cn1cc(NC(=O)Nc2cc(C(=O)O)n(C)c2)cc1C(=O)O`, the growth in the assay on NCI-H23 lung is 109%; in the assay with NCI-H226 lung it was 82.1%; in the assay with NCI-H322M lung it was 100%; with HOP-62 NSCLC, 94.3%; in the assay on NCI-H460 lung it was 120%; in the assay on HOP-92 NSCLC, 119%. Besides, the growth was 102% with A549/ATCC NSCLC; 109% in the assay with 786-0 renal; 121% in the assay on DU-145 prostate; 83.1% in the assay on K-562 leukemia; 89.1% in the assay on MALME-3M melanoma; 98.3% in the assay with MDA-MB-231 breast. Also, the growth with RXF 393 renal was 9.73% (active); in the assay with SF-268 CNS, 122%; in the assay on SF-295 CNS it was 99.4%; with SF-539 CNS, 103%; in the assay on UACC-257 melanoma, 106%; in the assay with M14 melanoma it was 108%.

`Cn1c(N2N=C(c3ccc(Cl)cc3)CC2c2ccccc2)nc(-c2ccccc2)c(C#N)c1=O` (stereo not drawn): the growth is 66.3% with NCI-H23 lung; 74.5% in the assay with NCI-H226 lung; 83.5% in the assay with NCI-H322M lung; 83% with HOP-62 NSCLC; 58.7% in the assay with NCI-H460 lung; 16% in the assay with HOP-92 NSCLC. Moreover, the growth in the assay with A549/ATCC NSCLC is 64.8%; in the assay with 786-0 renal, 84.4%; in the assay with COLO 205 colon, 99.4%; with DU-145 prostate, 89.4%; with MALME-3M melanoma, 97.6%; with MDA-MB-231 breast it was 58.6%. For the same molecule, the growth in the assay with RXF 393 renal is 96.4%; with SF-268 CNS, 57.9%; with SF-295 CNS, 85.4%; in the assay on SF-539 CNS, 103%; in the assay with M14 melanoma, 90%.
